Experimental data from PubChem BioAssay AID588827 (Broad Institute, 2011).
Screen size: about 2,400 compounds; about 20 (0.8%) were called active. Inconclusive results (about 19%) are left out.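 Rule for the calls: active = fitted half-maximal concentration for signal decrease at or below twice the top tested dose, in every repeat run; inconclusive = repeat runs disagree, or flat partial inhibition, or poor fit; inactive = all runs flat, wrong-direction or potency beyond limit.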 Only a sample is shown. Measured potencies and affinities stand elsewhere.

Experiment: GFP reporter loss versus dox-driven RFP – NIH3T3 R4 cells, cherry-pick, set 4, dose response (AID 588827);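 note: 0% = neutral control wells and -100% = didemnin B at 400 nM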
Conditions: NIH3T3 R4 HSF-1 GFP reporter, heat shock, 48 h; series mostly up to 19.5 µM; activity change, negative = inhibition: at the top concentration

Activity change, negative = inhibition, inactive:
Nc1ncnc2oc(-c3ccco3)c(-c3ccco3)c12 -24.9%
CCN1CC2([N+](=O)[O-])C=CC(=O)C([N+](=O)[O-])(C1)C2CC(=O)c1ccccc1 (stereo not given) -27.8%
CCOC(=O)c1c(N)sc2c(O)c(Br)ccc12 -15.5%
Cc1[nH]c2ccccc2c1/C=C/c1nc2ccccc2c(=O)n1-c1cccc([N+](=O)[O-])c1 -7.65%
O=C(c1ccc([N+](=O)[O-])s1)N1CCN(c2cccc(Cl)c2)CC1 -14.1%
O=C(O)c1cccc(COc2ccc3c(c2)CCC3)c1 19.3%
CC(C)c1ccc(-c2nc3ccccc3s2)cc1 -15.1%
CC1=Nc2ccc(C)c3nc(C)cc(c23)N1c1ccc(C)cc1 -23.6%
N#Cc1cc2c(nc1SCC(=O)N1CCOCC1)CCCCC2 -3.19%
COc1ccc(/C=C/C(=O)Oc2ccc(/C=N/NC(=O)COc3c(C)cccc3C)cc2)cc1 -5.78%
CCN(c1ccccc1)S(=O)(=O)c1cnc[nH]1 21.3%
COc1ccccc1N=Nc1ccc(O)c2ncccc12 -0.842%
COc1cccc(NC(=O)Nc2nnc(Cc3ccccc3F)s2)c1 -18.8%
COc1ccccc1C(=O)NCCC(=O)NNC(=O)Cn1ccc(C(F)(F)F)n1 -21.8%
Nc1nc(Cl)nc2ccc(Br)cc12 -19%
CCN1CCN(/C=N/c2nc3c(s2)CCCC3)CC1 -11.3%
Cn1c(=O)c2c(nc(Oc3cccc(O)c3)n2C)n(C)c1=O -12.2%
Cc1ccc(NC(=O)CCN2C(=O)C3CCCCC3C2=O)cc1[N+](=O)[O-] (stereo not given) 28.3%
O=C(CCCCCn1c(=S)[nH]c2cc3c(cc2c1=O)OCO3)N1CCN(C(=O)c2ccco2)CC1 -18.7%
CCCCOc1ccc(N=Cc2ccc[nH]2)cc1 -5.17%
CCOc1ccc(-c2nc(CSCC(=O)N3CCN(c4cccc(OC)c4)CC3)c(C)o2)cc1 -28.1%
O=C(NCCN1CCCCC1)Nc1ccccc1Cl -21.1%
CCC1CCCCN1CCCNC(=O)CSc1nc2nc(C)c(Cc3ccc(C)cc3)c(C)n2n1 (stereo not given) 7.1%
O=C(Nc1ccc2c(c1)ncn2C1CCCCC1)c1ccco1 -27%
CC(C)(C)c1ccc(C(=O)NC(=S)Nc2nc3c(s2)CCCC3)cc1 -26.4%
N#Cc1nc(-c2ccco2)oc1N1CCN(Cc2ccccc2)CC1 -1.82%
COc1ccc(S(=O)(=O)/C(C#N)=C/Nc2cccc(OC)c2)cc1 -13.2%
CCCC[C@@H]1C[C@H]1[C@@H](NC(=O)c1ccco1)c1ccc(Cl)cc1 -16.9%
Cc1ccc(C(=O)Nc2cccc(C(F)(F)F)c2)cc1NC(=O)c1ccno1 2.88%
Fc1ccc(CO/N=C/C2=C(Cl)c3ccccc3CC2)cc1 -14.4%
COc1ccc(-n2c(C)c(C(C)=O)c(C(C)=O)c2C)cc1 -21.1%
CSc1ncccc1C(=O)N1CCCC(N2CCN(c3ccccc3F)CC2)C1 (stereo not given) 6.57%
CC(=O)N/C(=N\c1nc(C)cc(C)n1)Nc1ccc2ccccc2c1 -10.8%
Cc1ccc(/C=C(\NC(=O)c2ccccc2)C(=O)N2CCCC2C(=O)O)cc1 (stereo not given) -6.42%
COc1ccc(NC(=S)Nc2ccc(C)c(S(=O)(=O)N3CCCCC3)c2)cc1 -33.6%
Oc1ccccc1CNc1ccc(OC(F)(F)F)cc1 -21.3%
CCOc1c2ccc(C(=O)NCc3ccccc3OC)cc2nn1CC -2.38%
CC(O/N=C\c1ccccc1O)C(=O)Nc1ccccc1C(=O)N1CCOCC1 (stereo not given) 4.38%
COc1cccc(N(C(=O)c2cccs2)c2nc3ccccc3s2)c1 -7.54%
CCOc1cc(C#N)c(NC(=O)c2cccnc2Cl)cc1OCC -7.83%
C=CCSc1nc2ccccc2n1C(=O)/C=C/c1cc(OC)c(OC)c(OC)c1 2.52%
O=C(Nc1ccc(N2CCCCC2)cc1)c1ccccn1 14.8%
Cc1cc(C)c(N=C2SCC(=O)N2Cc2ccco2)c(C)c1 13.7%
O=C(NC(=O)c1cccc(F)c1)OC[C@@H]1CCCN2CCCC[C@H]12 -8.55%
CCCCN(C(=O)COc1ccc(C)cc1OC)c1c(N)n(CCC)c(=O)[nH]c1=O -8.36%
Cc1cc(C)c2c(c1)/C(=N/NS(=O)(=O)c1ccc(Br)cc1)CCC2 -11.3%
Cc1ccc(N(C)C(=O)CN(C)S(=O)(=O)c2ccc3c(c2)n(C)c(=O)c(=O)n3C)cc1 -5.74%
CCC(=O)Nc1cc2nn(-c3ccc(C)cc3)nc2cc1C -26.2%
O=C1C(Cc2ccccc2)Nc2ncnc(N3CCN(c4ccccc4)CC3)c2N1Cc1ccccc1 (stereo not given) -9.33%
O=C(CSC(=S)N1CCCCC1)Nc1ncc2c(n1)CCCC2=O -1.31%
N#Cc1c(SCC(=O)Nc2nccs2)nc2c(c1-c1ccco1)CCCC2 31.6%
CCN1C(=O)[C@H]2[C@@H](c3ccc(C)cc3)N3C(=O)N(c4ccc(C)cc4)C(=O)[C@@]3(C)[C@H]2C1=O 14.5%
CC(C)Cc1csc(NC(=O)c2ccc(F)cc2)c1C(=O)O -14.2%
CCOC(=O)c1ccc(NC(=S)NC(=O)C2CCCC2)cc1 -32%
CCOC(=O)c1ccc(Nc2ncnc3nc[nH]c23)cc1 1.84%
COc1ccc(C(=O)N2CCN=C2SCc2cccnc2)cc1OC 3.94%
COc1ccc(NC(C)=O)cc1NC(=O)CN1CCN(CC(=O)Nc2ccccc2Cl)CC1 -18.4%
CC1(C)CC(=O)C2=C(C1)N(Cc1ccccc1)C(=O)C2(NC(=O)C(C)(C)C)C(F)(F)F (stereo not given) 1.22%
Cc1ccc(C(=O)CSc2cnc3ccccc3n2)cc1C -15.7%
C/C(=N\NC1=NCCN1)c1ccc(N)c([N+](=O)[O-])c1 -5.31%
Cc1ccc(OCC(=O)Nc2ccccc2C(=O)N2CCCCC2)cc1 -11.1%
CCN(CC)S(=O)(=O)c1cccc(NC(=O)CCNC(=O)NC23CC4CC(CC(C4)C2)C3)c1 -25.2%
Cc1cccc(CS(=O)(=O)Cc2ccc(C(=O)NCc3cccs3)o2)c1 -20.7%
CC(C)OCCCn1c(NN)nc2ccccc2c1=O -8.01%
COc1nc(N)c(C#N)c(-c2ccc(N(C)CCC#N)cc2)c1C#N -15.4%
CCCSc1nnc(CNS(=O)(=O)c2ccc(C)cc2)n1C 15.3%
Cc1ccc(CSCC(=O)N(C)CC(=O)Nc2ccc(C)cc2)cc1 -13.1%
COc1ccc(O)c(-c2c(-c3ccc(Cl)cc3)n[nH]c2C)c1 -9.04%
COc1ccc(NCc2nnc(SCC(=O)Nc3cc(C(F)(F)F)ccc3Cl)o2)cc1 -17.5%
O=C(CCCc1nc(-c2ccccc2Cl)no1)NC1CCCC1 8.17%
COc1ccc(CC(C)Nc2cccc(SC)c2)cc1 (stereo not given) -7.7%
O=C(CN(Cc1ccccc1Cl)S(=O)(=O)c1ccc(Cl)cc1)N/N=C/c1ccc(C(=O)O)cc1 2.93%
Cc1ccc(N=Nc2ccc3ccccc3c2O)cc1 6.26%
C=CCn1c(=NC(=O)C2CC2)sc2cc(NC(C)=O)ccc21 2.06%
CCCCNC(=O)C(=O)N/N=C/c1ccc(C(=O)OC)cc1 -8.74%
O=c1cc(-c2ccccc2)c2ccc(O)cc2o1 -13%
CC(=O)c1ccc(NC(=O)C2CCN(S(=O)(=O)c3cccc4cccnc34)CC2)cc1 -9.15%
COc1ccc(NC(=S)Nc2ccc(F)cc2)c(OC)c1 -12.6%
O=C(CSc1ccc(Br)cc1)Nc1ccccc1N1CCOCC1 -9.45%
COc1cc(C(=O)N2CCSCC2)ccc1OC1CCN(C(C)=O)CC1 -1.88%
COc1ccccc1Oc1ccc2c(c1)C(=O)N(c1ccc(Br)c3cccnc13)C2=O -24.3%
Cc1c(Cl)cccc1NC(=O)Nc1cnccn1 -29.6%
CCN(CC)c1ccc(CNc2nc3ccccc3n2CCN2CCOCC2)cc1 -31.2%
CN(C(=O)c1ccc2c(c1)SC1=NS(=O)(=O)CCN12)C(c1ccccc1)c1ccccc1 4.39% [at 10 µM]
O=c1o[nH]c(-c2ccccc2)c1-c1ccccc1 5.38%
O=C(Nc1cccc(Cl)c1)N1CCOCC1 -24.5%
CCOC(=O)C1(Cc2ccc(OC)cc2)CCN(C(=O)c2csc(C)n2)CC1 -3.83%
Cc1ccccc1-c1nc2sc3c(c2c(=O)n1N)CCCC3 -10.4%
Cn1c(=O)cc(SCC(=O)N2CCN(C(=O)c3ccco3)CC2)c2ccccc21 -11.5%
Cc1[nH]c2ccccc2c1C(C[N+](=O)[O-])c1cccs1 (stereo not given) -1.12%
COc1cccc(-c2cc3nc4c(c(NCC(C)(C)CN(C)C)n3n2)CCCC4)c1 -15.6%
CCOc1ccc(NC(=O)C2CCCN(c3nn4c(=O)cc(C)nc4s3)C2)cc1 (stereo not given) 9.81%
Cc1ccc2nc(-c3ccccc3NC(=O)CCC(=O)O)c(=O)[nH]c2c1 11.3%
N#CC1=C(N)Oc2cc(N)ccc2C1c1ccccc1Cl (stereo not given) -13.4%
Cc1cc(Nc2ccc3c(c2)OCCO3)c2cc(Cl)ccc2n1 -28.1%
CCn1nc(C)c(/C=N/NC(=O)c2c[nH]c3ccccc23)c1C 4.32%
N#Cc1c(N)nc(SCc2ccncc2)c(C#N)c1-c1cccs1 -23%
CCOc1ccc(N(CC(=O)NC2CCCCC2)C(=O)CCC(=O)Nc2nc(C)cs2)cc1 -1.1%
CCSc1nnc(-c2ccc(S(=O)(=O)NCc3cccs3)cc2)o1 -22.9%
O=C(c1cc2c(s1)-c1ccccc1OC2)N1CCN(c2ccccc2)CC1 -1.28%
Cc1cc(/C=C2/C(=O)NN(c3ccccc3)C2=O)c(C)n1-c1ccc(O)cc1 -1.39%
C/C(=N\Nc1nncc2ccccc12)c1ccc(Cl)c([N+](=O)[O-])c1 4.2%
Cc1cc(Cl)ccc1OCCCC(=O)N1CCOCC1 4.58%
CCC(NC(=S)NC1CCCCC1)c1ccccc1 (stereo not given) 3.39%
CCN(CC(=O)Nc1c(F)cccc1F)C(=O)Cc1n[nH]c(=O)c2ccccc12 -8.1%
COC(=O)C1=C(C)N(CCCC(=O)O)C(=O)NC1c1ccc(C#N)cc1 (stereo not given) -11.5%
O=C(CN1CCCCC1)Nc1cccc2c1OCO2 -20.8%
CC(CN1CCOCC1)OC(=O)C(c1ccccc1)c1ccccc1 (stereo not given) 3.47%
O=C(O)CSCC(=O)Nc1ccc(C2CCCCC2)cc1 -19.7%
Cc1ccnc(NC(c2ccsc2)c2ccc3ccc(C)nc3c2O)c1 (stereo not given) 77.1%
